Most compounds without a hit are left out; they make up all but 4.8% or so of the library.
DAX1 inh-1: blocks DAX1 repression of SF-1 activated StAR promoter; HEK293T StAR-luciferase reporter, SF-1/DAX-1 repression relief; inhibition, % at 6.8 µM; 370,000 compounds, 1.1% hits;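 active = inhibition above the mean over all tested compounds plus 3 SD, cut at about 3.6% in these data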;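 note: 0% = DAX-1 cells with DMSO and 100% = cells lacking DAX-1 with DMSO; higher inhibition means more luminescence from relief of DAX-1 repression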
SMARCA2 act: increases SMARCA2 function in MMTV reporter cells | MG213 cells, MMTV-luciferase reporter, dexamethasone, overnight | activation, % at 9.1 µM | 370,000 compounds, 1% hits | AID 652017; in the data active = activation above about 7.8%;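 note: 0% = vehicle wells and 100% = reference activator wells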
hgDAF-12 ag: hgDAF-12 agonism, primary luciferase screen; activation, % at 6.8 µM; HEK293 GAL4-hgDAF12 UAS-luciferase reporter, agonist luminescence; normalized to butyrate control; 370,000 compounds, 1.8% hits;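 active = activation above a cutoff set at the mean of all screened compounds plus 3 SD, cut at about 10% in these data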;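 note: 0% = DMSO wells and 100% = sodium butyrate wells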
hcDAF-12 act: H. contortus DAF-12 activation, primary screen; activation, % at 6.8 µM; 370,000 compounds, 1.4% hits; AID 652067; HEK293 hcDAF-12 lit1-tk-luc reporter, luminescence; 0% DMSO, 100% Δ7-dafachronic acid;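 active = activation above the mean of all tested compounds plus 3 SD, cut at about 5.5% in these data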;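 note: 100% = response to 3 µM Δ7-dafachronic acid high control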
ssDAF12 agonist: activators of S. stercoralis DAF-12 nuclear receptor; activation, % at 6.8 µM; HEK293 ssDAF-12/GRIP1 lit1-tk-luc reporter, luminescence; % of 3 µM dafachronic acid response; 370,000 compounds, 1% hits;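 active = activation above the mean over all tested compounds plus 3 SD, cut at about 0.9% in these data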;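 note: 0% = DMSO-only wells and 100% = 3 µM delta7-dafachronic acid wells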
DAX1 inh-2: inhibitors of human orphan nuclear receptor DAX1 (NR0B1); 340,000 compounds, 0.99% hits; AID 504766; P51843; HEK293 Gal4-DAX1 luciferase reporter, luminescence; inhibition, % at 6.75 µM;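 active = inhibition above the mean over all tested compounds plus 3 SD, cut at about 4.2% in these data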;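 note: 0% = DAX1-transfected cells with DMSO and 100% = empty-vector control cells with DMSO; inhibition shows as a rise in luminescence from relieved DAX1 repression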
Target sequence (P51843 207-470 limits assumed): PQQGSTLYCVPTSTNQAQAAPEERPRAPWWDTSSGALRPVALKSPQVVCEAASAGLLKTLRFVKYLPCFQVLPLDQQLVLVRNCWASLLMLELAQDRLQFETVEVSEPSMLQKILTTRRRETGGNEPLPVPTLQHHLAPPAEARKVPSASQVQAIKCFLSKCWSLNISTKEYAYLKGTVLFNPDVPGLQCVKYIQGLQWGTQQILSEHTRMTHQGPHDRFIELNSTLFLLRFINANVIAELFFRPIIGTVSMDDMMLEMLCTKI
The depositor's hits bear a star; x = no result shown.

SMILES	DAX1 inh-1	SMARCA2 act	hgDAF-12 ag	hcDAF-12 act	ssDAF12 agonist	DAX1 inh-2
Cc1cccnc1NC(=S)Nc1ncccc1C	2	3	11*	3	0	4.8*
COc1ccccc1Cc1c(-c2ccccc2)nc2ccc(Br)cn12	3	0	8	5	0	x
CN(CC(=O)Nc1ccccc1C(=O)NC1CC1)Cc1ccc(Cl)cc1	-1	7.9*	-3	-1	-1	1
CCCN1CC23C=CC(O2)C(C(=O)O)C3C1=O (stereo not drawn)	-1	-1	-1	1	-1	5.0*
COc1ccc(-c2nc3ccccc3o2)cc1OC	1	5	8	4	-1	0
O=C(COc1ccc(Cl)cc1Cl)OCC(=O)N1CCCc2ccccc21	1	1	4	5	1	9.8*
O=C(C=Cc1cccc(O)c1)c1ccccc1O	0	-2	12*	3	-1	0
COc1ccc(-c2ccc(/C=N/N3C(=O)C4C5C=CC(C6CC56)C4C3=O)o2)c([N+](=O)[O-])c1 (stereo not drawn)	-1	-1	-3	-3	-1	4.4*
CCCCCC(=O)OCc1ccc(C2=CC(=O)CC(C)(C)C2=O)cc1	4.2*	-4	7	1	-1	1
CS(=O)(=O)N1CCc2cc(C(=O)Nc3ccccc3Cl)ccc21	1	2	3	-1	-1	21*
COc1ccccc1C(=O)Nc1nnc(C)s1	1	6	6	2	-1	1
CN(c1ccccc1)S(=O)(=O)c1ccc(C(=O)NCc2ccccc2CN2CCCC2)cc1	4.3*	2	-2	-2	-1	-1
O=C(OCc1nc2ccccc2s1)c1ccc([N+](=O)[O-])o1	x	x	x	x	x	0
O=C(COC(=O)/C=C/c1ccco1)NCc1ccc2c(c1)OCO2	0	-1	-1	-1	-2	1
Cc1ccccc1NS(=O)(=O)c1nnc(NC(=O)c2ccccc2C)s1	1	-1	0	6.2*	0	2
Cc1cc(C)nc(/N=C(\N)N2CCCCCC2)n1	0	-1	3	-1	-2	0
COc1ccccc1C(=O)NC(=S)NNC(=O)c1sc2ccccc2c1Cl	0	2	0	3	0	1
COc1ccccc1OCCSc1nc2ccccc2n1CC(O)CO (stereo not drawn)	1	-3	0	1	-1	4.7*
CCCCc1cc(=O)oc2cc(C)cc(OCC(=O)N3C[C@H]4C[C@@H](C3)c3cccc(=O)n3C4)c12	1	0	1	-1	-1	7.0*
CC(=O)N1CCN(C(=O)c2cc(S(=O)(=O)N(C)c3ccc(F)cc3)ccc2Cl)CC1	-1	0	-1	-1	-1	1
CCOC(=O)C1=C(C)NC(C)=C(C(=O)OCC)C1/C=C/c1ccccc1OC	-1	-3	-2	-2	-2	6.4*
CCCCN(C(=O)c1ccc(S(=O)(=O)N(C)c2ccccc2)cc1)c1c(N)n(CCC)c(=O)[nH]c1=O	4.4*	0	1	0	-1	1
CCOC(=O)c1c(C)[nH]c(/C(C)=N/NC(=O)c2cccnc2)c1C	1	1	1	2	0	3
O=S(=O)(c1cccc2cccc(Cl)c12)N1CCCC1	-1	-2	0	-1	-2	-1
CCCCN(C)C(=O)Cn1nc(Cc2ccncc2)c2ccccc2c1=O	0	0	-1	-2	-1	15*
SMILES	DAX1 inh-1	SMARCA2 act	hgDAF-12 ag	hcDAF-12 act	ssDAF12 agonist	DAX1 inh-2
CCCCn1c(N)c(N(CC(C)C)C(=O)c2ccc(S(=O)(=O)N(CC)c3ccccc3)cc2)c(=O)[nH]c1=O	0	0	-2	1	1.4*	1
COc1ccccc1N1CCN(/N=C/c2ccc(C(=O)O)cc2)CC1	1	1	11*	3	0	1
COCCc1nc2ccc(C(=O)N3CCCCC3COC)cc2o1 (stereo not drawn)	1	-1	1	-3	0	1
COc1ccc2cc(C(=O)NCc3ccco3)c(=O)oc2c1	2	3	10*	2	0	2
O=C1C(O)CCN1C1CCCCC1 (stereo not drawn)	1	-6	1	0	-1	2
Cc1[nH]c(=O)[nH]c(=O)c1/C=N/NC(=O)[C@H](C)N	0	-2	-2	5	0	5.7*
CNC(=S)Nc1cccc2[nH]ncc12	0	-2	-1	0	-1	1
O=c1[nH]c(N/N=C/c2ccccc2)nc2ccccc12	4	3	7	3	0	0
CCc1ccc(NC(=O)c2cnc3scc(C)n3c2=O)cc1	3	2	10	5.8*	1.2*	1
CC(/C=C/C=C/c1ccccc1)=N\NC(=O)c1cccnc1	-1	-4	6	0	-1	4.5*
CCCCNC(=O)CCC(=O)Nc1ccc2nc(N3CCOCC3)cc(C)c2c1	1	3	4	1	0	0
CCOc1ccccc1N(CC(=O)Nc1ccccc1F)S(=O)(=O)c1ccccc1	1	3	10*	4	0	1
COc1ccc(Br)cc1/C=N/Nc1cccc(C(=O)O)c1	1	2	0	1	0	0
O=C(O)c1cccc(N2C(=O)c3ccc(C(=O)c4cccc([N+](=O)[O-])c4)cc3C2=O)c1	0	0	3	0	5.8*	0
CN1CCC(=O)N([C@H](CO)c2ccccc2)CC1	1	1	1	0	-1	0
COc1ccccc1NC(=O)COC(=O)CCc1ccc(S(=O)(=O)N2CCOCC2)cc1	1	-2	1	1	-1	0
Nc1nnc(SCC(=O)c2cccc([N+](=O)[O-])c2)s1	0	-1	-1	-2	-2	-1
Cn1nc(C(=O)Nc2nc3ccccc3[nH]2)c2ccccc2c1=O	0	16*	3	-1	-1	0
CC(=O)c1cccc(NC(=O)c2cnccn2)c1	0	-3	-2	0	-1	2
COc1ccccc1N1CCN(C(=O)/C=C/c2ccco2)CC1	0	0	2	-2	0	2
O=C(N/N=C/c1ccc([N+](=O)[O-])cc1)c1cnccn1	1	-3	1	0	-2	x
O=C(/C=C/c1ccccc1)c1ccc2c(c1)OCCCCO2	2	0	12*	4	0	2

Bioassay records: PubChem, The Scripps Research Institute Molecular Screening Center
